# Results taken from the supplement of paper PMC10849652.
# The full data set covers some 8,800 targets. This sample favours those with a hit. About 0.5% of all pairs of compound and target were hits. Unmarked numbers belong to inactive results.
# Experiments:
# Assay in all cases: log2 fold change, soluble protein after heating vs DMSO (PISA); higher = thermal stabilisation; K562 lysate, 10 uM; active = over 0.2 and 3.5 SD of the protein, either way, in both replicates (recomputed)
# [1] = compound: C#Cc1cccc(Nc2ncnc3cc(OCCOC)c(OCCOC)cc23)c1 [erlotinib]
# Outline: (§1)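 Pellets of K562 cells were dounce-homogenised in PBS pH 7.4 with 1 mM MgCl2, and the crude extract was held at 1 mg/mL protein for a 30 min treatment with 10 μM compound. Aliquots were heated for 3 min over 48°C-58°C and pooled before NP-40 was added to 0.5% at 4°C. The supernatant from 21,000xg for 90 min was quantified by TMTpro 16plex LC-MS/MS with channel sums equalised. Values are reported from duplicates as log-two fold change in thermal stability relative to solvent controls.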
# [2] = compound: C/C(=N\NC(=O)C1=CC(=CC=C1)S(=O)(=O)N2CCOCC2)/C3=C(C=CC(=C3)Cl)O
# Outline: as §1
# [3] = compound: C1=CC(=CC=C1C2=NC3=C(N2)C=C(C=C3)C(=O)N)OC4=CC=C(C=C4)Cl
# Outline: as §1
# [4] = compound: C1=CC2=C(C=CC(=C2)/C=C\3/C(=O)NC(=NCC4=CC=CS4)S3)N=C1
# Outline: as §1
# [5] = compound: C1=CC2=NC=CN=C2C=C1/C=C/3\C(=O)NC(=O)S3
# Outline: as §1
# [6] = compound: C1=CC=C(C=C1)C2=NC(=C(N2)C3=CC=NC=C3)C4=CC(=C(C=C4)Cl)O
# Outline: as §1
# [7] = compound: C1=CC=C2C(=C1)C3=NNC4=CC=CC(=C43)C2=O
# Outline: as §1
# [8] = compound: C1CCN(C1)C(=O)NC2=CC=CC(=C2)NC3=NC=C(C(=N3)NCCC4=CN=CN4)Br
# Outline: as §1
# [9] = compound: C1CN(CCC1(CC2=CC=C(C=C2)Cl)N)C3=NC=NC4=C3C=CN4
# Outline: as §1
# [10] = compound: C1COCCN1CCN2C3=CC=CC=C3N=C2NC(=O)C4=CC(=CC=C4)[N+](=O)[O-] [IRAK-1-4 Inhibitor I]
# Outline: as §1
# [11] = compound: C=CC(=O)N1CCC[C@@H](n2nc(-c3ccc(Oc4ccccc4)cc3)c3c(N)ncnc32)C1 [ibrutinib]
# Outline: as §1
# [12] = compound: CC(=O)c1cnc2ccc(-c3cc(Cl)c(O)c(Cl)c3)nc2c1N[C@H]1CC[C@H](CN(C)C)CC1
# Outline: as §1
# [13] = compound: CC(C)(C)Cn1c(N)nc2ccc(-c3[nH]c(C(C)(C)C)nc3-c3ccc(F)cc3)nc21 [ralimetinib]
# Outline: as §1
# [14] = compound: CC(C)(O)CC(=O)NCCn1ccc2ncnc(Nc3ccc(Oc4cccc(C(F)(F)F)c4)c(Cl)c3)c21
# Outline: as §1
# [15] = compound: CC(C)C1=C2N=C(C=C(N2N=C1)NCC3=CC=CC=C3)NCCCCCCN
# Outline: as §1
# [16] = compound: CC1=C(C(CC(=O)N1)C2=CC=C(C=C2)C(F)(F)F)C(=O)NC3=C(C=C4C(=C3)C=NN4)F
# Outline: as §1
# [17] = compound: CC1=C(C2=C(C=C1)C(=O)C3=CC=CC=C3N2CCCN)C
# Outline: as §1
# [18] = compound: CC1=C(C=C(C=C1)NC(=O)C2=CC(=CC=C2)C(C)(C)C#N)NC3=CC4=C(C=C3)N=CN(C4=O)C
# Outline: as §1
# [19] = compound: CC1=C(C=C(C=C1)NC(=O)C2=CC(=CC=C2)N(C)C)NC(=O)C3=CC=C(C=C3)O
# Outline: as §1
# [20] = compound: CC1=CC=C(C=C1)SC2=C3C=C(SC3=CN=C2)C(=O)N
# Outline: as §1
# Chain of UniProt Q01813 (Q01813 whole entry, looked up): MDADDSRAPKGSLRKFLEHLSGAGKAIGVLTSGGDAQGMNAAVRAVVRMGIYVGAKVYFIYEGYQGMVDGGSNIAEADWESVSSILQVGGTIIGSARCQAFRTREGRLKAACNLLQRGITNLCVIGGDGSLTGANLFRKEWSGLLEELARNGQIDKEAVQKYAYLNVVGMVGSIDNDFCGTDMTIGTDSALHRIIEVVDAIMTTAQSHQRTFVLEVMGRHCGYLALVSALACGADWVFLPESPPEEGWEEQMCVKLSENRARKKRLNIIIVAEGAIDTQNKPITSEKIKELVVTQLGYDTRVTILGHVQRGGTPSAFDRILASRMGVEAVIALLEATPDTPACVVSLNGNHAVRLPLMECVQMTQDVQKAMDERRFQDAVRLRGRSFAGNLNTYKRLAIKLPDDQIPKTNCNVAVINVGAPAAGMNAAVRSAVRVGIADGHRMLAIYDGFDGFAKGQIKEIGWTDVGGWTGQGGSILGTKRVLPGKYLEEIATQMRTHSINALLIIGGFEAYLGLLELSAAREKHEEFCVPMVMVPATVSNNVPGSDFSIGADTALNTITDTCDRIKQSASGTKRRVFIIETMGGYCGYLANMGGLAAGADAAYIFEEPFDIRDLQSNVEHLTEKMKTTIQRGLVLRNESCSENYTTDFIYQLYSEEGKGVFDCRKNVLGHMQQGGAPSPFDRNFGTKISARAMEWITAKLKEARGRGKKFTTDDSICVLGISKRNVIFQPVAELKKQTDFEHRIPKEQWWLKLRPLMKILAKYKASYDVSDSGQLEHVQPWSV
# Chain of UniProt P46020 (P46020 whole entry, looked up): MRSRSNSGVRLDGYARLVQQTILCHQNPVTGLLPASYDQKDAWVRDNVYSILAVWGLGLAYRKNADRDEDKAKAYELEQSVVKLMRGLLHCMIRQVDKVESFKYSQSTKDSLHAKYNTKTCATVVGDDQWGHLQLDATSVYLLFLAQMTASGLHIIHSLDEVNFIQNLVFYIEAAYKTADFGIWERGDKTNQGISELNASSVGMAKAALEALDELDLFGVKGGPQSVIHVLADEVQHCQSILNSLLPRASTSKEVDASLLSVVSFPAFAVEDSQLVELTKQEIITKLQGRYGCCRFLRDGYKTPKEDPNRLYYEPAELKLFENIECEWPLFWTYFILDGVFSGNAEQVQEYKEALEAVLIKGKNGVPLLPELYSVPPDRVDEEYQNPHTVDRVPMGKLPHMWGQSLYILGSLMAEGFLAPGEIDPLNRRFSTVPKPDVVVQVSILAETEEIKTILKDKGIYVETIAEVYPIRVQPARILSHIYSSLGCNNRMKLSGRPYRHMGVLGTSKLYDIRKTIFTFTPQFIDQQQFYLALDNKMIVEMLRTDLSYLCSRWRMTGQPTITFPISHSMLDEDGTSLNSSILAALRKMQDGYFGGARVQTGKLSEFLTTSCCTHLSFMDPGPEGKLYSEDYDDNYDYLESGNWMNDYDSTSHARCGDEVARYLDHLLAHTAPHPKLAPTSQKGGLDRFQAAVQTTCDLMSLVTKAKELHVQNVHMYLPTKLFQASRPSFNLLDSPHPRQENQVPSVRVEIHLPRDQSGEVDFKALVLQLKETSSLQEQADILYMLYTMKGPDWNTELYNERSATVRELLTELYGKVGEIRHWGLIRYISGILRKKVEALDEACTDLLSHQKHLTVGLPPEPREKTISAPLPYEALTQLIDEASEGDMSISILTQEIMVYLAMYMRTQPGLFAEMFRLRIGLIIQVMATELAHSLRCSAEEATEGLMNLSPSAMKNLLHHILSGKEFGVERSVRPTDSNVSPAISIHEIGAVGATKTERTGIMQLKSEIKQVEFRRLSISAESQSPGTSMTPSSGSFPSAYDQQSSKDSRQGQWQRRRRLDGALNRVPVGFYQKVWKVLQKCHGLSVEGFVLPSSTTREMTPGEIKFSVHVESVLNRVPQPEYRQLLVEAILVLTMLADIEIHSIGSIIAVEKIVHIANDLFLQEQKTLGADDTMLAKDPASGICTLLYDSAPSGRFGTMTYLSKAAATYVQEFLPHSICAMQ
# Chain of UniProt P29350 (P29350 whole entry, looked up): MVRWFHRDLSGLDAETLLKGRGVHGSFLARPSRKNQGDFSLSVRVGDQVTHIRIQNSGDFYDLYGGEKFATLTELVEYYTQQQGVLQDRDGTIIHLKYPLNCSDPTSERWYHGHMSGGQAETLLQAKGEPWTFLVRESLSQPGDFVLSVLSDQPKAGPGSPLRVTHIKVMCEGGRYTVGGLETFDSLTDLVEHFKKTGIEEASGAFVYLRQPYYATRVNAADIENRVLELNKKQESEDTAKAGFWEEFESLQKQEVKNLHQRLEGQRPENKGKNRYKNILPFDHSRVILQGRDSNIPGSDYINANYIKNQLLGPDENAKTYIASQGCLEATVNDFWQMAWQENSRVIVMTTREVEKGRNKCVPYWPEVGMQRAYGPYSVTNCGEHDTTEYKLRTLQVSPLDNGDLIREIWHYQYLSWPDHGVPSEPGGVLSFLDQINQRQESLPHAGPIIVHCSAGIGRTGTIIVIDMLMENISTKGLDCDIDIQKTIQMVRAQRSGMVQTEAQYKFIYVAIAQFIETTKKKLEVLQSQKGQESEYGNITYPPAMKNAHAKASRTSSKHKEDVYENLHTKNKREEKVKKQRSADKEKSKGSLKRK
# Chain of UniProt Q9Y446 (Q9Y446 whole entry, looked up): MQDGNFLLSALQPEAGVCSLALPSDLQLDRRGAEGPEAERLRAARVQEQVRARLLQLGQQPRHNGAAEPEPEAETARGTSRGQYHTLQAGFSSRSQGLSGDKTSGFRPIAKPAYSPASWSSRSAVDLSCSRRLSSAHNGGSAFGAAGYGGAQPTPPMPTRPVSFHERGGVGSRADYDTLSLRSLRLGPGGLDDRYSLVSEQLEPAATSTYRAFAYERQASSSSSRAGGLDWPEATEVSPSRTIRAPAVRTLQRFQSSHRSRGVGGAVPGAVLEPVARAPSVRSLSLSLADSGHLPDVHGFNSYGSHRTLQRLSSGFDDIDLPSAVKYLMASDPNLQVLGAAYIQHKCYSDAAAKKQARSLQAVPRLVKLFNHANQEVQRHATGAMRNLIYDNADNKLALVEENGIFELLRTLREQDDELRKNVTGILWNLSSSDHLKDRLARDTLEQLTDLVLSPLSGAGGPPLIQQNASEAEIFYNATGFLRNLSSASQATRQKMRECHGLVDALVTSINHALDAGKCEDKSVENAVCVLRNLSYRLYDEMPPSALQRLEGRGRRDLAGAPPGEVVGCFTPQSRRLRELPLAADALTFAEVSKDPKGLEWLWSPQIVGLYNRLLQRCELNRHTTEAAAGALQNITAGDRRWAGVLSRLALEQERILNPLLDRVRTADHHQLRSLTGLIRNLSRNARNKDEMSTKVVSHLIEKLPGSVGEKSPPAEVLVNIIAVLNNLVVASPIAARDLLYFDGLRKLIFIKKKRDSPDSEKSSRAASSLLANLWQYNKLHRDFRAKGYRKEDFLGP
# Chain of UniProt Q13492 (Q13492 whole entry, looked up): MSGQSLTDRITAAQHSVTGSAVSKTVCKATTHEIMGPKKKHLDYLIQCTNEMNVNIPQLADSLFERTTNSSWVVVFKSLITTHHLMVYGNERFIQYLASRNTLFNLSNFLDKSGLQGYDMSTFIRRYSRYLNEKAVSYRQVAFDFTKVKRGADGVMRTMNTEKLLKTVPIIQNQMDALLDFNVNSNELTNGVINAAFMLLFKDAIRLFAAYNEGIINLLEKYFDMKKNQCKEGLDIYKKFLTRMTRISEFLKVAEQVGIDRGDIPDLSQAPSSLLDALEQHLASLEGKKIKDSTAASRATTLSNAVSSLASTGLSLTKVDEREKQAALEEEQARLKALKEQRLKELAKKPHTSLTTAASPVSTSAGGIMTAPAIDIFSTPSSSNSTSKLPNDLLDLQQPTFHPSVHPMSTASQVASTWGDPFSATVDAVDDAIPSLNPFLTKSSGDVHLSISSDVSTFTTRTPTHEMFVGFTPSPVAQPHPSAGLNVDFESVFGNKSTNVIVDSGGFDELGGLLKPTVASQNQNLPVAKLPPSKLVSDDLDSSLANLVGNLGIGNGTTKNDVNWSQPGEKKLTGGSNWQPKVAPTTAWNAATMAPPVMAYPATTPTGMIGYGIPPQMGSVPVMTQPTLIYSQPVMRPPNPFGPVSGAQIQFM
# Chain of UniProt P0C869 (P0C869 whole entry, looked up): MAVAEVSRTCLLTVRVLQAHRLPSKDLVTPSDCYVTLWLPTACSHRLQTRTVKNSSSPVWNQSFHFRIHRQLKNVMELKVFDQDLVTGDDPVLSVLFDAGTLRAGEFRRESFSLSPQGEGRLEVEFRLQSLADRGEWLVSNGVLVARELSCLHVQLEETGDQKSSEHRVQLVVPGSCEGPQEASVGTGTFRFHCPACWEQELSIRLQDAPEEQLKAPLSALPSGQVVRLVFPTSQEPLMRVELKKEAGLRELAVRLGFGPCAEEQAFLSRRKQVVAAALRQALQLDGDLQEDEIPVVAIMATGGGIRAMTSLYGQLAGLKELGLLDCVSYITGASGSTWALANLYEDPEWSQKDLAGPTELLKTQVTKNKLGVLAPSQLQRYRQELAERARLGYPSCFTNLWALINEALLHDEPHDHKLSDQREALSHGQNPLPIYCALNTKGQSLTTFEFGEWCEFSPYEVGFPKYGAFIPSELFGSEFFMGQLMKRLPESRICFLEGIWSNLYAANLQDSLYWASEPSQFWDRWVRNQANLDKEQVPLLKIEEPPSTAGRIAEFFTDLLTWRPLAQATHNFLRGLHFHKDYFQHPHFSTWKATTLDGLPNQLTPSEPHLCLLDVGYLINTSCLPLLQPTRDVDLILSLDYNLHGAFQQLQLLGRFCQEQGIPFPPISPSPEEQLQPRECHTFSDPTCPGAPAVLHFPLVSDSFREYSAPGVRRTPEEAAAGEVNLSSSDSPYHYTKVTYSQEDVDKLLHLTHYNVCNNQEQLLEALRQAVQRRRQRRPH
# Chain of UniProt O00264 (O00264 whole entry, looked up): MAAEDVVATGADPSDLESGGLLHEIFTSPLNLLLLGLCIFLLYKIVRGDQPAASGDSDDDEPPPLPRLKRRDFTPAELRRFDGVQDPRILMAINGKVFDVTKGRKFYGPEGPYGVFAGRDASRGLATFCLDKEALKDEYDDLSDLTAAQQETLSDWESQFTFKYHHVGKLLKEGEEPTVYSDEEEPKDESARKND
Target,log2 fold change [1],log2 fold change [2],log2 fold change [3],log2 fold change [4],log2 fold change [5],log2 fold change [6],log2 fold change [7],log2 fold change [8],log2 fold change [9],log2 fold change [10],log2 fold change [11],log2 fold change [12],log2 fold change [13],log2 fold change [14],log2 fold change [15],log2 fold change [16],log2 fold change [17],log2 fold change [18],log2 fold change [19],log2 fold change [20]
PPOX (UniProt P50336),-0.044,0.532 (active),0,-0.015,-0.04,0.025,0.014,0,-0.041,-0.016,0.067,-0.008,0.001,0.091,0.301,-0.022,-0.138,0.105,0.006,0.012
PIK3CB (UniProt P42338),-0.024,-0.014,-0.045,0.159,0.412,0.019,0.095,0.002,0.052,0.037,-0.009,0.388,-0.011,-0.005,-0.076,-0.003,0.035,-0.012,0.056,0.018
PFKP (UniProt Q01813),-0.01,-0.006,0.019,-0.001,-0.01,0,0.032,0.033,0.031,-0.003,-0.001,0.009,0.004,-0.029,0.001,-0.015,0.007,0.003,0.002,0.062
PLA2G4B isoform 6 (UniProt P0C869),0.099,0.064,0.048,-0.099,0.023,0.062,-0.021,-0.011,0.026,0.065,-0.029,-0.046,-0.17,-0.15,0,-0.047,-0.149,0.34,-0.005,-0.052
PHKA1 (UniProt P46020),-0.011,0.003,-0.015,0.063,0.078,-0.027,0.205,0.05,0.026,0.01,-0.045,0.012,0.03,-0.031,-0.053,0.004,-0.019,-0.005,0.032,0.003
PICALM (UniProt Q13492),-0.019,-0.035,0.02,-0.021,0.01,-0.06,-0.014,-0.016,0.001,0.026,-0.023,0.011,-0.025,-0.039,-0.004,-0.018,0.004,0.021,-0.004,-0.005
PKP3 isoform 2 (UniProt Q9Y446),0.063,-0.011,0.042,0.009,0.006,-0.011,-0.02,-0.011,-0.013,0.015,0.005,-0.022,-0.028,0.009,-0.006,0.014,0.021,0.004,-0.019,0.052
PGRMC1 (UniProt O00264),-0.032,-0.378,0.025,-0.029,0.003,0.018,-0.004,0.008,0.013,-0.005,0.057,0.013,0.008,-0.01,-0.035,0.004,0.022,-0.066,-0.007,-0.005
PTPN6 isoform 4 (UniProt P29350),0.054,0.097,-0.03,-0.05,0.047,0.04,0.033,-0.078,-0.224,-0.073,0.051,-0.077,0.045,-0.026,0.019,0,-0.081,-0.031,0.011,0.054
PPP3CA isoform 2 (UniProt Q08209),-0.005,-0.037,0.045,-0.036,-0.014,0.014,-0.006,0.082,-0.026,-0.01,0.017,0.012,-0.01,-0.052,-0.014,0,-0.03,0.03,0.028,-0.012
PMS2 (UniProt P54278),0.036,0.012,-0.058,-0.005,-0.015,-0.028,-0.032,-0.013,0.012,0.001,0.027,0.032,0.046,-0.047,0.069,-0.038,-0.049,-0.019,-0.004,0.002
PPIL2 (UniProt Q13356),-0.03,0.02,0.007,0.021,-0.002,0.039,-0.045,-0.036,0.003,-0.016,-0.002,-0.003,0.02,0.025,0.046,0.011,-0.017,0.033,0.003,0.005
PTGR2 (UniProt Q8N8N7),0.01,0.064,0.001,0.065,-0.041,0.054,0.016,0.015,0.001,-0.035,-0.006,0.026,0.019,0.068,-0.042,-0.011,-0.024,0.006,0.037,0.029
PDXDC1 (UniProt Q6P996),-0.012,0.008,-0.095,0.034,0.013,-0.005,0.024,-0.011,-0.024,-0.006,-0.006,0.051,0.071,-0.017,0.001,0.014,-0.024,-0.019,0.024,0.022
PES1 (UniProt O00541),0,-0.071,-0.014,-0.044,-0.001,0.001,-0.012,0.025,-0.056,0.037,0.016,0.017,0.031,-0.03,0.006,0.013,-0.052,0.012,0.003,0.007
PRKD2 isoform 3 (UniProt Q9BZL6),0.085,-0.047,0.031,-0.112,0.028,0.014,-0.037,-0.175,-0.009,0.021,0.026,-0.065,0.019,-0.122,0.045,0.04,-0.111,-0.034,0.046,0.007
